Reference: the supplement of paper PMC10849652
About 7,900 targets were measured; listed, in parts, are those with a hit and a random draw of the rest. About 0.6% of all pairs of compound and target were hits.

What was measured:
Assay in all cases: log2 fold change, soluble protein after heating vs DMSO (PISA); higher = thermal stabilisation; K562 cells, 10 uM, 30 min; active = over 0.2 and 3.5 SD of the protein, either way, in both replicates (recomputed)
erlotinib = compound: C#Cc1cccc(Nc2ncnc3cc(OCCOC)c(OCCOC)cc23)c1 [erlotinib]
In short: (§1)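 K562 cells at 2×10^6 cells/mL were given 10 μM compound for 30 min. Aliquots then went through 3 min of heating across 48°C-58°C, were pooled, and were extracted in PBS with 0.5% NP-40 at 4°C, and the supernatant after 21,000xg for 90 min was quantified by TMTpro 16plex LC-MS/MS with channel sums equalised. Thermal stability relative to control samples, from duplicates, is given as log2 fold change.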

[1] = compound: C/C(=N\NC(=O)C1=CC(=CC=C1)S(=O)(=O)N2CCOCC2)/C3=C(C=CC(=C3)Cl)O
In short: as §1

[2] = compound: C1=CC(=C(C=C1Cl)C2=NC3=NC=CN=C3C(=N2)NC4=CC=NC=C4)F
In short: as §1

[3] = compound: C1=CC(=CC=C1C2=NC3=C(N2)C=C(C=C3)C(=O)N)OC4=CC=C(C=C4)Cl
In short: as §1

[4] = compound: C1=CC2=C(C=CC(=C2)/C=C\3/C(=O)NC(=NCC4=CC=CS4)S3)N=C1
In short: as §1

[5] = compound: C1=CC2=NC=CN=C2C=C1/C=C/3\C(=O)NC(=O)S3
In short: as §1

[6] = compound: C1=CC=C(C=C1)C2=NC(=C(N2)C3=CC=NC=C3)C4=CC(=C(C=C4)Cl)O
In short: as §1

[7] = compound: C1=CC=C2C(=C1)C3=NNC4=CC=CC(=C43)C2=O
In short: as §1

[8] = compound: C1CCN(C1)C(=O)NC2=CC=CC(=C2)NC3=NC=C(C(=N3)NCCC4=CN=CN4)Br
In short: as §1

[9] = compound: C1CN(CCC1(CC2=CC=C(C=C2)Cl)N)C3=NC=NC4=C3C=CN4
In short: as §1

IRAK-1-4 Inhibitor I = compound: C1COCCN1CCN2C3=CC=CC=C3N=C2NC(=O)C4=CC(=CC=C4)[N+](=O)[O-] [IRAK-1-4 Inhibitor I]
In short: as §1

ibrutinib = compound: C=CC(=O)N1CCC[C@@H](n2nc(-c3ccc(Oc4ccccc4)cc3)c3c(N)ncnc32)C1 [ibrutinib]
In short: as §1

[10] = compound: CC(=O)c1cnc2ccc(-c3cc(Cl)c(O)c(Cl)c3)nc2c1N[C@H]1CC[C@H](CN(C)C)CC1
In short: as §1

ralimetinib = compound: CC(C)(C)Cn1c(N)nc2ccc(-c3[nH]c(C(C)(C)C)nc3-c3ccc(F)cc3)nc21 [ralimetinib]
In short: as §1

[11] = compound: CC(C)(O)CC(=O)NCCn1ccc2ncnc(Nc3ccc(Oc4cccc(C(F)(F)F)c4)c(Cl)c3)c21
In short: as §1

[12] = compound: CC(C)C1=C2N=C(C=C(N2N=C1)NCC3=CC=CC=C3)NCCCCCCN
In short: as §1

[13] = compound: CC(C)C[C@@H](C=O)NC(=O)[C@H](CC(C)C)NC(=O)[C@H](CC(C)C)NC(=O)OCc1ccccc1
In short: as §1

pinometostat = compound: CC(C)N(C[C@H]1O[C@@H](n2cnc3c(N)ncnc32)[C@H](O)[C@@H]1O)[C@H]1C[C@@H](CCc2nc3cc(C(C)(C)C)ccc3[nH]2)C1 [pinometostat]
In short: as §1

[14] = compound: CC1=C(C(CC(=O)N1)C2=CC=C(C=C2)C(F)(F)F)C(=O)NC3=C(C=C4C(=C3)C=NN4)F
In short: as §1

[15] = compound: CC1=C(C2=C(C=C1)C(=O)C3=CC=CC=C3N2CCCN)C
In short: as §1

Measured: log2 fold change

TTC4 (UniProt O95801)
inactive: erlotinib 0.094 | [1] 0.081 | [2] 0.016 | [3] 0.005 | [4] 0.061 | [5] -0.007 | [6] 0.081 | [7] 0.025 | [8] -0.057 | [9] -0.018 | IRAK-1-4 Inhibitor I -0.058 | ibrutinib -0.031 | [10] -0.052 | ralimetinib 0.168 | [11] -0.072 | [12] -0.119 | [13] 0.024 | pinometostat -0.015 | [14] -0.001 | [15] 0

XPO5 (UniProt Q9HAV4)
active: [15] -0.204
inactive: erlotinib 0.011 | [1] 0.103 | [2] 0.105 | [3] -0.005 | [4] 0.011 | [5] 0.016 | [6] 0.023 | [7] -0.019 | [8] -0.024 | [9] -0.001 | IRAK-1-4 Inhibitor I -0.004 | ibrutinib -0.027 | [10] 0.032 | ralimetinib 0.001 | [11] -0.141 | [12] -0.21 | [13] -0.021 | pinometostat -0.01 | [14] 0

WRB (UniProt O00258)
inactive: erlotinib -0.02 | [1] 0.012 | [2] 0.032 | [3] 0.019 | [4] -0.003 | [5] 0.069 | [6] 0.019 | [7] -0.042 | [8] 0.027 | [9] -0.011 | IRAK-1-4 Inhibitor I 0.006 | ibrutinib 0.014 | [10] -0.074 | ralimetinib 0.004 | [11] 0.015 | [12] 0.043 | [13] -0.043 | pinometostat -0.032 | [14] -0.006 | [15] 0.011

UGDH (UniProt O60701)
active: [10] -0.616
inactive: erlotinib 0.004 | [1] 0.134 | [2] 0.128 | [3] 0.023 | [4] 0.046 | [5] -0.174 | [6] 0.017 | [7] 0.043 | [8] -0.063 | [9] 0.009 | IRAK-1-4 Inhibitor I -0.019 | ibrutinib 0.03 | ralimetinib -0.046 | [11] -0.038 | [12] 0.017 | [13] -0.043 | pinometostat -0.105 | [14] 0.004 | [15] 0.078

TP53BP1 isoform 2 (UniProt Q12888)
Sequence of UniProt Q12888 (Q12888 whole entry, looked up): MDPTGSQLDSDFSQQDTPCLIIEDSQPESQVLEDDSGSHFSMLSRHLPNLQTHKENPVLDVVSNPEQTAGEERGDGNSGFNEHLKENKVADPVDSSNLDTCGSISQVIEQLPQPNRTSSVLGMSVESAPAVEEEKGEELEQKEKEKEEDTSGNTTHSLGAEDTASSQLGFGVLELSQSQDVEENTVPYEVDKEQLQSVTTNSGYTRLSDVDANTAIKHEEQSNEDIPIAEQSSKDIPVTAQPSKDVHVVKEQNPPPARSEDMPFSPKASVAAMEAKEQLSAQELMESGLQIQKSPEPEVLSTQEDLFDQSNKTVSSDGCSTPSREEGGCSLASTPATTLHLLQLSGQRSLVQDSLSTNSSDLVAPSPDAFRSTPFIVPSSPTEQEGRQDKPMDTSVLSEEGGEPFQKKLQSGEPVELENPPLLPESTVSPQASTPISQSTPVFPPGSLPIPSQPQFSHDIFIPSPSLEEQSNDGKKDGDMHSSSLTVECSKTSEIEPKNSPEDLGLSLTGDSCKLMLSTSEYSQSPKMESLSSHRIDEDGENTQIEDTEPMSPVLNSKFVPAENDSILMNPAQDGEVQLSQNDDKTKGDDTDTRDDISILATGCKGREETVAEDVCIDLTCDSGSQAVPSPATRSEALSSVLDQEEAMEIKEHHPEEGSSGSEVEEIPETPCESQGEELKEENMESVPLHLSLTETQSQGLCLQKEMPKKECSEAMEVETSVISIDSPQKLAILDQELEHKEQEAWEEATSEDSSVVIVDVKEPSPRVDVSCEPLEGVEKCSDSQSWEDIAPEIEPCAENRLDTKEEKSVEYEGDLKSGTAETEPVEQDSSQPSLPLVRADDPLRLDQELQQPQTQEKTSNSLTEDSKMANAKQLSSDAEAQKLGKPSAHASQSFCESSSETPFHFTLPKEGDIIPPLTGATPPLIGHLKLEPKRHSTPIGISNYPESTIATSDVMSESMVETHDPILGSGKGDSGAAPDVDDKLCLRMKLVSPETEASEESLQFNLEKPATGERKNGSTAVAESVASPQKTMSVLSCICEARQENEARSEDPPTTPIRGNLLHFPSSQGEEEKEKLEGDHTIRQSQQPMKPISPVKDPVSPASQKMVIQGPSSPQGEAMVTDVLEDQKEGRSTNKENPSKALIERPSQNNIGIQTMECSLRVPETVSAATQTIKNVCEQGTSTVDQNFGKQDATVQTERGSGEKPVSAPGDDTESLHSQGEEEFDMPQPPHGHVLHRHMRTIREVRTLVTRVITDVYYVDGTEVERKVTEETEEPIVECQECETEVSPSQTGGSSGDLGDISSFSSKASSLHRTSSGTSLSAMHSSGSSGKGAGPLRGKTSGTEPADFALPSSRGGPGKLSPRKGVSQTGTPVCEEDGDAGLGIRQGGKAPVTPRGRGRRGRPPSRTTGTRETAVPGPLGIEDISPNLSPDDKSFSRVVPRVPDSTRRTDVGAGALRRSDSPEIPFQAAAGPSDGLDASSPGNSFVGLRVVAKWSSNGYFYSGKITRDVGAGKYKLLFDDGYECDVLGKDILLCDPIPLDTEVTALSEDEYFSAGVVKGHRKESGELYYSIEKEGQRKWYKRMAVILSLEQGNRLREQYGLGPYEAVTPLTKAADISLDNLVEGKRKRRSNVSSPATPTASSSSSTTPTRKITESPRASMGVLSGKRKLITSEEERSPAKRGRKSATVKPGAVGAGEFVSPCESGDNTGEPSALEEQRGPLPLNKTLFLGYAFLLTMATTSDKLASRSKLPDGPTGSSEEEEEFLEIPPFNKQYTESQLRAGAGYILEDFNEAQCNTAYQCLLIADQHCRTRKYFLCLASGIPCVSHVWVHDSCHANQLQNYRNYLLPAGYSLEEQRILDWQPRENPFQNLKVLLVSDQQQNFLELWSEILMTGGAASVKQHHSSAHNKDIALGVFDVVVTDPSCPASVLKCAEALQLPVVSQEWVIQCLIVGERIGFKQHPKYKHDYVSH
active: [15] -0.337
inactive: erlotinib -0.011 | [1] 0.019 | [2] -0.017 | [3] -0.001 | [4] 0.012 | [5] 0.043 | [6] -0.024 | [7] -0.078 | [8] -0.057 | [9] -0.077 | IRAK-1-4 Inhibitor I -0.059 | ibrutinib -0.046 | [10] -0.002 | ralimetinib 0.056 | [11] -0.024 | [12] -0.089 | [13] 0.019 | pinometostat 0.021 | [14] 0.003

UBC (UniProt P0CG48)
inactive: erlotinib -0.007 | [1] -0.021 | [2] -0.004 | [3] 0.011 | [4] 0.024 | [5] -0.044 | [6] -0.054 | [7] 0.009 | [8] 0.043 | [9] -0.041 | IRAK-1-4 Inhibitor I 0.022 | ibrutinib 0.027 | [10] 0.033 | ralimetinib -0.064 | [11] 0.008 | [12] 0.167 | pinometostat 0.042 | [14] -0.018
active: [13] 0.296 | [15] 0.281

WDR62 isoform 4 (UniProt O43379)
Sequence of UniProt O43379 (O43379 whole entry, looked up): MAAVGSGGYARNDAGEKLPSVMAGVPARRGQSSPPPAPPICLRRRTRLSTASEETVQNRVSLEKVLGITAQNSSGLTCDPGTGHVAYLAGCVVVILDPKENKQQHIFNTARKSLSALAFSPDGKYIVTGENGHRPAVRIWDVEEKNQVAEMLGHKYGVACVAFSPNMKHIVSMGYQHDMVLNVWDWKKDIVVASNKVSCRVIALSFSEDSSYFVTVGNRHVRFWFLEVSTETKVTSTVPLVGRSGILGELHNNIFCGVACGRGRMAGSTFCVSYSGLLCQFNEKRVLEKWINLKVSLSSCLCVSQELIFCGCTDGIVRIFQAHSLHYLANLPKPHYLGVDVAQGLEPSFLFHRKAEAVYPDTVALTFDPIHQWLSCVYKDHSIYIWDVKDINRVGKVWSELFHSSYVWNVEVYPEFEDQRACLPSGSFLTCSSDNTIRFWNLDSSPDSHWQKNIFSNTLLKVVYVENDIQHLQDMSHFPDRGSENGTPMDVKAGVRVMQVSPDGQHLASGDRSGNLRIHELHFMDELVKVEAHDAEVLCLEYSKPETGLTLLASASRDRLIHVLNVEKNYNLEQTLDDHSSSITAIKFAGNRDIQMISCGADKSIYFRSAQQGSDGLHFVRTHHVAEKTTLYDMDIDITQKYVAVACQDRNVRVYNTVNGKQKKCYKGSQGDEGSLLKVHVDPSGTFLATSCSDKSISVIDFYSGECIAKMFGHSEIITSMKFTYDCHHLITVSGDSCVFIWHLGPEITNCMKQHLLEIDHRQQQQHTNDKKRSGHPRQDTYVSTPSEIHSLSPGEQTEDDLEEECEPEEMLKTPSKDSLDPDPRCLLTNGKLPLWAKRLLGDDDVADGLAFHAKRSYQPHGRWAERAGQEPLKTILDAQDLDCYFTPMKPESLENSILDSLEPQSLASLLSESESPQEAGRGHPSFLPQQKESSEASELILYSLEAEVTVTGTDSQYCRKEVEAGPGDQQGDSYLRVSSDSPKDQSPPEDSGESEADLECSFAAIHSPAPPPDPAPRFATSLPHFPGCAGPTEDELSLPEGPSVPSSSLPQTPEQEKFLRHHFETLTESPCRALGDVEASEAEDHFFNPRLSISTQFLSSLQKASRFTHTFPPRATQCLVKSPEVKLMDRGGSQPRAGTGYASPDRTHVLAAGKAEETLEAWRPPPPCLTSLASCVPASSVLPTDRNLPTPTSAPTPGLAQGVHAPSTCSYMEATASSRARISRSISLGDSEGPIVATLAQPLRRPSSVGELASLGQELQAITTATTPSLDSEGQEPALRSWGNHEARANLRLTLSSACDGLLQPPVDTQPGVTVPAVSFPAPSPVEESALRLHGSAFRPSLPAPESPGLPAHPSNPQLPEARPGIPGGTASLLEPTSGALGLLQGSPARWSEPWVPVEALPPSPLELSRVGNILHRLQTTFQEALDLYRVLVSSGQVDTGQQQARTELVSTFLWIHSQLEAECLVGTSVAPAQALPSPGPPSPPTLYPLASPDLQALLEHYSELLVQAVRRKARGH
inactive: erlotinib 0.046 | [1] 0.015 | [2] -0.118 | [3] 0.055 | [4] -0.016 | [5] 0.046 | [6] -0.05 | [7] -0.041 | [8] 0 | [9] 0.014 | IRAK-1-4 Inhibitor I 0.085 | ibrutinib -0.069 | ralimetinib 0.003 | [11] -0.003 | [12] -0.085 | [13] 0.042 | pinometostat 0.062 | [14] 0.063 | [15] -0.176
active: [10] -0.579

TMEM179B (UniProt Q7Z7N9)
inactive: erlotinib 0.042 | [1] -0.016 | [2] 0.073 | [3] 0.032 | [4] -0.009 | [5] 0.034 | [6] -0.107 | [7] -0.032 | [8] -0.165 | [9] -0.005 | IRAK-1-4 Inhibitor I 0.04 | ibrutinib -0.05 | [10] -0.061 | ralimetinib -0.008 | [11] -0.24 | [12] -0.011 | [13] -0.021 | pinometostat -0.024 | [14] 0.017 | [15] 0.019

XPO6 (UniProt Q96QU8)
inactive: erlotinib 0.07 | [1] 0.056 | [3] -0.055 | [4] 0.093 | [5] -0.15 | [6] -0.01 | [7] -0.008 | [8] 0.087 | [9] 0.02 | IRAK-1-4 Inhibitor I -0.131 | ibrutinib 0.246 | [10] -0.038 | ralimetinib 0.083 | [12] -0.189 | [13] -0.023 | [14] -0.08 | [15] 0.067
active: [2] -0.465 | [11] 0.434 | pinometostat 0.646

WDR41 (UniProt Q9HAD4)
active: [12] -0.271
inactive: erlotinib 0.039 | [1] 0.038 | [2] 0.128 | [3] 0.026 | [4] -0.016 | [5] 0.019 | [6] -0.005 | [7] -0.07 | [8] -0.012 | [9] 0.073 | IRAK-1-4 Inhibitor I -0.024 | ibrutinib -0.022 | [10] -0.023 | ralimetinib -0.036 | [11] -0.077 | [13] -0.026 | pinometostat 0.012 | [14] 0.127 | [15] -0.001

WDR11 (UniProt Q9BZH6)
inactive: erlotinib 0.103 | [1] -0.081 | [2] 0.145 | [3] -0.004 | [4] 0.115 | [5] 0.067 | [6] -0.168 | [7] 0.005 | [8] 0.091 | [9] 0.023 | IRAK-1-4 Inhibitor I 0.009 | ibrutinib -0.112 | [10] -0.01 | ralimetinib -0.068 | [11] -0.018 | [12] -0.056 | [13] -0.047 | pinometostat 0 | [14] 0.069 | [15] 0.065

TXN2 (UniProt Q99757)
inactive: erlotinib -0.035 | [1] -0.022 | [2] 0.093 | [3] -0.032 | [4] 0.086 | [5] 0.098 | [6] -0.02 | [7] 0.029 | [8] 0.029 | [9] 0.005 | IRAK-1-4 Inhibitor I 0.081 | ibrutinib 0.021 | [10] 0.072 | ralimetinib -0.093 | [11] 0.079 | [12] 0.086 | [13] -0.029 | pinometostat -0.048 | [14] 0.086 | [15] 0.041

VPS8 (UniProt Q8N3P4)
Sequence of UniProt Q8N3P4 (Q8N3P4 whole entry, looked up): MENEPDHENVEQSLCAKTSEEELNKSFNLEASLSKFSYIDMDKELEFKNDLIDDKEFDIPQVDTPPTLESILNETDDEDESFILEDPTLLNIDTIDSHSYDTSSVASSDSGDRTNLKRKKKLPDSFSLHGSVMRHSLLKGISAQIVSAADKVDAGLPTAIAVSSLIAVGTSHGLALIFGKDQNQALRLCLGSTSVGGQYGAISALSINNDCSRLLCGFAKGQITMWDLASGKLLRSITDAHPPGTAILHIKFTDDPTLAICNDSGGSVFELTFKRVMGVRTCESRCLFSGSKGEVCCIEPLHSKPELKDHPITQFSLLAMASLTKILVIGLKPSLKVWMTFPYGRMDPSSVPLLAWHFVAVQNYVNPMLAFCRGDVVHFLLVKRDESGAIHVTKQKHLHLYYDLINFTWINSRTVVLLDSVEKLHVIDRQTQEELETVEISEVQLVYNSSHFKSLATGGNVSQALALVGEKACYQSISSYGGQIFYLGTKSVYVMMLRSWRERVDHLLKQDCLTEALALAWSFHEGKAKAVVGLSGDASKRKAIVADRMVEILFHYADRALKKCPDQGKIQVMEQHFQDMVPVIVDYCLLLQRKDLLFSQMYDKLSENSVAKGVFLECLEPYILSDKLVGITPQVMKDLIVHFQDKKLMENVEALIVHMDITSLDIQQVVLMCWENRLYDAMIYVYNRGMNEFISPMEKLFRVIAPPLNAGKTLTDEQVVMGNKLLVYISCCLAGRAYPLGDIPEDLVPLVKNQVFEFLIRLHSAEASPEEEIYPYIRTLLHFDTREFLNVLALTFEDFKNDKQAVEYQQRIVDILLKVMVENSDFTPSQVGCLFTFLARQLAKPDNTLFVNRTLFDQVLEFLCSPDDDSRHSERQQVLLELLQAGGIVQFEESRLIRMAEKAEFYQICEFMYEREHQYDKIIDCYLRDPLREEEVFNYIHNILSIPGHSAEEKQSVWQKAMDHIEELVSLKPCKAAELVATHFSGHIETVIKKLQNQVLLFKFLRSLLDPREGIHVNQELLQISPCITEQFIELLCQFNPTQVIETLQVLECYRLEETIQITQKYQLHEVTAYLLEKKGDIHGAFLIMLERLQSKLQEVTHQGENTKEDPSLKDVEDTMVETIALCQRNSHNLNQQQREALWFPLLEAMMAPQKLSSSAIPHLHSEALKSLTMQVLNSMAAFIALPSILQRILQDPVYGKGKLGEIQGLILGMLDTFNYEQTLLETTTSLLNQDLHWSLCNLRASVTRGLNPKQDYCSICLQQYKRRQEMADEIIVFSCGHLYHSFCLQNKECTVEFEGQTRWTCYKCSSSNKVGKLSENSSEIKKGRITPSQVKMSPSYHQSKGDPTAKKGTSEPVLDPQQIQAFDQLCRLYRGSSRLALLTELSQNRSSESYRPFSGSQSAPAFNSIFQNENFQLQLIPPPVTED
inactive: erlotinib 0.005 | [1] 0.036 | [2] 0.017 | [3] -0.024 | [4] 0.016 | [5] 0.031 | [6] 0.041 | [7] 0.012 | [8] 0.026 | [9] 0.027 | IRAK-1-4 Inhibitor I -0.085 | ibrutinib -0.117 | [10] -0.004 | ralimetinib 0.088 | [11] -0.079 | [12] -0.254 | [13] 0.052 | pinometostat 0.039 | [14] 0.026 | [15] 0.015

TOMM20 (UniProt Q15388)
Sequence of UniProt Q15388 (Q15388 whole entry, looked up): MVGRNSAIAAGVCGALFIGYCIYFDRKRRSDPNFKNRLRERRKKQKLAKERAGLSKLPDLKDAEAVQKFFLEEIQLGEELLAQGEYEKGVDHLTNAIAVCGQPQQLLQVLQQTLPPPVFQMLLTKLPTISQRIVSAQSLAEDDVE
active: [12] -0.343
inactive: erlotinib 0.073 | [1] -0.01 | [2] -0.013 | [3] 0.004 | [4] 0.012 | [5] 0.018 | [6] 0.049 | [7] -0.006 | [8] 0.007 | [9] 0.027 | IRAK-1-4 Inhibitor I 0.006 | ibrutinib 0 | [10] 0.003 | ralimetinib -0.017 | [11] 0.118 | [13] 0.047 | pinometostat 0.022 | [14] -0.021 | [15] 0.018

VPS52 (UniProt Q8N1B4)
inactive: erlotinib 0.019 | [1] 0.048 | [2] -0.029 | [3] 0.067 | [4] 0.032 | [5] 0.031 | [6] 0.004 | [7] 0.079 | [8] -0.033 | [9] -0.051 | IRAK-1-4 Inhibitor I -0.057 | ibrutinib 0.068 | [10] 0 | ralimetinib 0.05 | [11] -0.161 | [12] -0.02 | [13] 0.088 | pinometostat 0.048 | [14] -0.018 | [15] 0.142

TXNL1 (UniProt O43396)
active: [13] 0.278
inactive: erlotinib -0.012 | [1] 0.096 | [2] 0.009 | [3] -0.031 | [4] -0.011 | [5] -0.018 | [6] 0.014 | [7] 0.016 | [8] -0.001 | [9] -0.077 | IRAK-1-4 Inhibitor I -0.035 | ibrutinib -0.014 | [10] -0.001 | ralimetinib -0.003 | [11] -0.03 | [12] -0.052 | pinometostat -0.029 | [14] -0.027 | [15] 0.038
